Results on 31 compounds are retold here after the supplement of paper PMC11172423.

For the first experiment, the system named is Falciformispora senegalensis CBS197.79. Description: growth relative to untreated control; higher = less inhibition, active = 20 or less. The following applies: 100 µM. The essentials:
(§1)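 In 96-well plates, suspended hyphal fragments of M. mycetomatis MM55 or F. senegalensis CBS197.79 were exposed to compound at 100 or 25 µM for 7 days at 37 °C. The suspension medium was colourless RPMI 1640 with L-glutamine and MOPS, adjusted to 68–72% transmission at 660 nm. Viability was measured with MTS (2 h, 490 nm) or resazurin (600 nm). Growth means metabolic activity compared with the untreated growth control after blank correction of both with medium plus dye.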
For `CC(C)(C)Nc1ncc2nc(Nc3cccc(C(F)(F)F)c3)n(CC3CCNCC3)c2n1`, the growth was 97.2% (inactive).

For the compound `CCOC(=O)NCCOc1cnn(Cc2ccccc2)c(=O)c1`, the growth is 101% (inactive).

Take `CCOc1ccc(-c2ccnc(Nc3cncc(OC)c3)n2)cc1C#N`: the growth was 86.8% (inactive).

Consider `O=C(c1ccc(Nc2nccc(-c3ccc(C(F)(F)F)c(Cl)c3)n2)cc1)N1CC(O)C1`, for which the growth was 106% (inactive).

As to `C[C@H]1c2cccc(O)c2C(=O)C2=C(O)[C@]3(O)C(O)=C(C(N)=O)C(=O)[C@@H](N(C)C)[C@@H]3[C@@H](O)[C@@H]21`, the growth was 108% (inactive).

The test system of a further experiment is Madurella mycetomatis MM55. Described as above. The following applies: 25 µM. The essentials:
as §1
Consider `CNC(=O)c1cc(-c2n[nH]c3ccc(-c4nc(C5CCCN5)n[nH]4)cc23)ccc1F` (stereo unspecified), for which the growth was 98.4% (inactive).

As for `CO[C@H]1C[C@@H]2CC[C@@H](C)[C@@](O)(O2)C(=O)C(=O)N2CCCC[C@H]2C(=O)O[C@H]([C@H](C)C[C@@H]2CC[C@@H](O)[C@H](OC)C2)CC(=O)[C@H](C)/C=C(\C)[C@@H](O)[C@@H](OC)C(=O)[C@H](C)C[C@H](C)/C=C/C=C/C=C/1C`, the growth was 120% (inactive).

Take `CC(C)Nc1ncc2nc(Nc3cc(Cl)cc(C(F)(F)F)c3)n(C3CCNCC3)c2n1`: the growth was 118% (inactive).

In the case of `OCCN1CCc2nc(NCc3ccc(F)cc3F)nc(NC34CC(C3)C4)c2CC1`, the growth was 32.2% (inactive).

Turning to `Cc1c2c(n3c(nc4ccccc43)c1C#N)N(CCN(C)C)CC2`, the growth is 101% (inactive).

For `Oc1nc2ccccc2n1C1CCN(CCCC(c2ccc(F)cc2)c2ccc(F)cc2)CC1`, the growth was 7.07% (active).

In the case of `CO[C@H]1C[C@H](O[C@@H]2/C(C)=C/C[C@@H]3C[C@@H](C[C@]4(CC[C@H](C)[C@@H](C5CCCCC5)O4)O3)OC(=O)[C@@H]3C=C(C)/C(=N/O)[C@H]4OC/C(=C\C=C\[C@@H]2C)[C@]43O)O[C@@H](C)[C@@H]1O`, the growth is 88.8% (inactive).

For the compound `COC(=O)N[C@H](C(=O)N[C@@H](Cc1ccccc1)[C@@H](O)CN(Cc1ccc(-c2ccccn2)cc1)NC(=O)[C@@H](NC(=O)OC)C(C)(C)C)C(C)(C)C`, the growth was 88.9% (inactive).

For `O[C@@H](c1cc(C(F)(F)F)nc2c(C(F)(F)F)cccc12)[C@H]1CCCCN1`, the growth is 5.4% (active).

On to `CCCCN(CCCC)CC(O)c1cc(Cl)cc2c1-c1ccc(Cl)cc1/C2=C/c1ccc(Cl)cc1` (stereo unspecified), for which the growth is 107% (inactive).

Consider `CN(C)CCCN1c2ccccc2Sc2ccc(Cl)cc21`, for which the growth is 4.01% (active).

With `CC(=O)Nc1ccc(NC(=O)c2cc(-c3ccc(C)cc3O)n[nH]2)cc1`, the growth is 85.3% (inactive).

With `c1cc(N2CCC(CN3CCOCC3)CC2)c2sccc2n1`, the growth was 90.4% (inactive).

In the case of `CS(=O)(=O)NC1CCN(C(=O)c2ccc(Nc3nccc(-c4cc(Cl)cc(C(F)(F)F)c4)n3)cc2)C1` (stereo unspecified), the growth was 122% (inactive).

With `CCN(CC)C(=O)/C(C#N)=C/c1cc(O)c(O)c([N+](=O)[O-])c1`, the growth is 107% (inactive).

Consider `c1ccc(Nc2cc(Nc3cc(-c4ccccc4)[nH]n3)nc3ccnn23)cc1`, for which the growth is 8.39% (active).

Turning to `CS(=O)(=O)N1CCC(NC(=O)c2cc3ccc(C(F)(F)F)cc3[nH]2)CC1`, the growth was 101% (inactive).

In the case of `CCC(CC)COC(=O)[C@H](C)NP(=O)(OC[C@H]1O[C@@](C#N)(c2ccc3c(N)ncnn23)[C@H](O)[C@@H]1O)Oc1ccccc1` (stereo partly specified), the growth was 95.1% (inactive).

`Clc1ccc2ncc(-c3cccc(NC4CCNC4)n3)n2c1` (stereo unspecified): the growth was 78.8% (inactive).

As to `CCCCc1nc(Cl)c(CO)n1Cc1ccc(-c2ccccc2-c2nn[nH]n2)cc1`, the growth was 103% (inactive).

Turning to `Cc1ccc(-c2cc(C(F)(F)F)nn2-c2ccc(S(N)(=O)=O)cc2)cc1`, the growth was 98% (inactive).

Consider `COc1ccc2c(O[C@@H]3C[C@H]4C(=O)N[C@]5(C(=O)NS(=O)(=O)C6CC6)C[C@H]5/C=C\CCCCN(C)C(=O)[C@@H]4C3)cc(-c3nc(C(C)C)cs3)nc2c1C`, for which the growth is 87.1% (inactive).

In the case of `CN(C)CCCN1C(=O)c2[nH]nc(-c3ccc(Cl)cc3O)c2C1c1ccc(Cl)cc1` (stereo unspecified), the growth is 68% (inactive).

Consider `Cc1cc(C)c2cc(C(=O)N[C@@H](C)c3ccccc3)[nH]c2c1`, for which the growth was 7.91% (active).

For `CC(C)(C)c1nn(-c2ccc(Cl)cc2)c2[nH]c(=O)c(CNCc3ccc4c(c3)OCO4)cc12`, the growth is 5.51% (active).

Take `Cc1noc(C2CN(C(=O)c3ccc(Nc4nccc(-c5ccc(Cl)cc5)n4)cc3)C2)n1`: the growth was 122% (inactive).
